Several values for one entry are separate records, joined by “and”; a condition that tells them apart may be missing. Equal values may be shown once. Records with an inconclusive call do not appear. Activity calls are given as the source filed them. Unless noted, calls follow the shape of the dose curve; as a rule, active = well fitted curve in the direction sought with a large enough effect; inconclusive = small, poorly fitted or top-dose-only effect, or another doubt; inactive = no such curve, though single readings can be large; an effect the other way counts as inactive or inconclusive.
How the values were obtained:
[1] = qHTS Assay for Lipid Storage Modulators (AID 1519; calls by dose curve); conditions: Drosophila S3 cells, BODIPY lipid droplet/cell ratio, laser cytometry, cells loaded with oleic acid
How it was run: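 Cells seeded at 5,000 per well were treated with compounds over a concentration series and loaded with oleic acid (400 uM, as added). Lipid droplet fluorescence (488 nm excitation, 500-530 nm channel) was read by laser-scanning cytometry and normalized to 20 uM Triacsin C.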

[2] = target: Ubiquitin carboxyl-terminal hydrolase 1 (Homo sapiens) (UniProt O94782); assay: Inhibitors of USP1/UAF1: Pilot qHTS (AID 504865); conditions: purified USP1/UAF1, Ub-rhodamine cleavage fluorescence; series mostly up to 54.9 µM;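 also: rhodamine fluorescence freed from ubiquitin-rhodamine substrate followed over time; top concentration of the series differs between compounds; % is scaled to controls: 0 for no effect and ±100 for the full control effect; nearly all actives have a fitted effect of over 35% in size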
How it was run: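 USP1/UAF1 complex (1nM) preincubated with compound 15 min at room temperature, then Ub-Rho substrate (150nM final) added. Fluorescence read kinetically at 480/540 nm, 6 reads every 60 seconds. Buffer: 50mM HEPES pH 7.8, 0.5mM EDTA, 0.1 mg/ml BSA, 1mM TCEP, 0.01% Tween-20.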

[3] = AP1 Signaling Pathway (AID 357; active = well fitted curve in either direction with a large enough effect, not every such curve was filed as active; also: % is scaled to controls: 0 for no effect and ±100 for the full control effect); conditions: ME-180 AP-1-bla reporter, EGF-induced, beta-lactamase ratio, 5 h; at 7.69 µM (top of the series) unless noted
How it was run: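 ME-180 cells with beta-lactamase reporter under AP-1 response element, stimulated with EC50 EGF; compounds tested in titration series, 5 h at 37 °C. CCF4 substrate added 2.5 h at room temperature; 460/530 nm emission ratio gave %activity and AC50.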

[4] = target: Cytochrome P450 1A2 (Homo sapiens) (UniProt P05177); assay: p450-cyp1a2 (AID 410; calls by dose curve;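 also: -100% = full effect of reference inhibitor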); conditions: recombinant CYP1A2, luciferin-ME demethylation, luminescence; series mostly up to 57 µM
How it was run: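 Inhibition was calculated relative to 57 uM furafylline (full inhibition). The reaction used human CYP1A2 at 20nM with Luciferin-ME at its Km, 100uM, driven by an NADPH-regenerating system for 60 min at room temperature.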

[5] = NFAT Signaling Pathway (AID 444; active = well fitted curve in either direction with a large enough effect, not every such curve was filed as active;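 also: carbachol stimulus at about its EC50 of 1 µM final; % is scaled to controls: 0 for no effect and ±100 for the full control effect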); conditions: Jurkat NFAT-bla M1, carbachol, beta-lactamase ratio, 5 h; at 7.69 µM (top of the series) unless noted
How it was run: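 Jurkat cells carrying an NFAT-driven β-lactamase reporter and co-transfected muscarinic M1 receptor were treated with compound plus carbachol (1 uM final, an EC50 level) for 5 h at 37 °C. CCF4 loading followed for 1 h at RT; 460/530 nm ratio gave %activity.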

[6] = Stat Signaling Pathway (AID 446; active = well fitted curve in either direction with a large enough effect, not every such curve was filed as active;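 also: ME-180 cervical cancer cells given 40 pM IL-6 alongside compound; SIE-controlled beta-lactamase reporter measured as 460/530 nm FRET emission ratio; % is scaled to controls: 0 for no effect and ±100 for the full control effect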); conditions: ME-180 SIE beta-lactamase reporter, IL-6 stimulated, 5 h
How it was run: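 ME-180 cells carrying a SIE-driven beta-lactamase reporter are stimulated with 40 pM IL-6 for 5 h at 37C in the presence of compound. The 460/530 nm FRET substrate ratio is read after 2.5 h at RT. Data are normalised to 300 pM IL-6 and to 125 nM JAK inhibitor controls.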

[7] = target: Glucocorticoid receptor (Homo sapiens) (UniProt P04150); assay: GR-GFP Redistribution (AID 450;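 active = compounds whose dose series gives a full or clear partial fitted curve of increased nuclear translocation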; also: potency is read from the fitted curve at half-maximal effect); conditions: U2OS GR-GFP nuclear translocation, laser cytometry, 2 h
[8] = target: Glucocorticoid receptor (Homo sapiens) (UniProt P04150); assay: GR-EFC Redistribution (AID 451; calls by dose curve; also: potency is read from the fitted curve at half-maximal effect); conditions: CHO-K1 GR-EFC translocation, beta-gal luminescence, 2 h
How it was run: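 CHO-K1 cells stably expressing nuclear-localized β-gal enzyme acceptor and GR fused C-terminally to the enzyme donor fragment; ligand-driven nuclear translocation restores β-gal by complementation. Compounds titrated up to 46 uM final, 2 h at 37 °C; luminescence read.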

[9] = target: Mitogen-activated protein kinase 10 (Mus musculus) (UniProt Q61831); assay: JNK3 AlphaScreen Assay (AID 530; active = well fitted curve in either direction with a large enough effect, not every such curve was filed as active;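 also: kinase came from lysate of stimulated human HepG2 cells; signal reports phosphorylation of biotinylated GST-cJun 1-79 at Ser73 with 10 µM ATP; % is scaled to controls: 0 for no effect and ±100 for the full control effect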); conditions: JNK3 lysate, c-Jun phosphorylation; series mostly up to 57.1 µM
How it was run: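 JNK3 came from HepG2 lysates pre-activated with IL-1beta and TNF-alpha and phosphorylated biotinylated GST-cJun (1-79) at 10 uM ATP, pH 7.6, room temperature. Compounds were titrated. AlphaScreen signal used anti-phospho-cJun (Ser73) antibody.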

[10] = target: ATP-dependent 6-phosphofructokinase (Trypanosoma brucei brucei) (UniProt O15648); assay: qHTS Assay to Find Inhibitors of T. brucei phosphofructokinase: hit validation (AID 492961); conditions: T. brucei PFK, ADP-Glo luminescence; series mostly up to 24.3 µM
How it was run: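 Percent activity derived from corrected luminescence, normalized between 0x and 1x enzyme controls, then fitted to concentration-response curves. Conditions: 1.25 nM PFK, 0.1 mM ATP, 0.5 mM F6P, 45 min RT.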

[11] = target: Luciferin 4-monooxygenase (Photinus pyralis) (UniProt P08659); assay: Biochemical firefly luciferase enzyme assay for NPC (AID 624030);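 also: purified P. pyralis luciferase at 10 nM with luciferin and ATP substrate; 0% = DMSO and -100% = full luciferase inhibition by PTC124 control; nearly all actives have a fitted effect of over 70% in size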; conditions: purified P. pyralis luciferase, luminescence, 5 min; series mostly up to 58.6 µM
How it was run: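 Counter-screen for direct inhibition of the luciferase enzyme by approved-drug library compounds, run at 10 nM enzyme in 50 mM Tris acetate (final). Luminescence was read within 5 min of enzyme-buffer addition and normalized to PTC124 versus DMSO (0%).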

[12] = qHTS profiling for inhibitors of Plasmodium falciparum proliferation (AID 504749);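 also: 0% = DMSO vehicle and full inhibition = artemisinin control; nearly all actives have a fitted effect of over 60% in size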; conditions: P. falciparum in erythrocytes, SYBR Green DNA, 72 h, at 12.8 µM (top of the series)
How it was run: (§1)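 P. falciparum-infected erythrocytes (0.3% parasitemia, 2.5% hematocrit final) were exposed to compounds for 72 h at 37 C in 5% CO2, then lysed with SYBR Green buffer overnight at room temperature; parasite DNA fluorescence was normalized to artemisinin and DMSO controls.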

[13] = system: CP238; assay: as above; conditions: P. falciparum in erythrocytes, SYBR Green DNA, 72 h; series mostly up to 12.8 µM
How it was run: as §1

[14] = system: CP262; assay: as above; conditions: P. falciparum in erythrocytes, SYBR Green DNA, 72 h; series mostly up to 12.8 µM
How it was run: as §1

[15] = system: CP325; assay: as above; conditions: P. falciparum in erythrocytes, SYBR Green DNA, 72 h; series mostly up to 12.8 µM
How it was run: as §1

[16] = system: ECU; assay: as above; conditions: P. falciparum in erythrocytes, SYBR Green DNA, 72 h; series mostly up to 12.8 µM
How it was run: as §1

[17] = system: FAB9; assay: as above; conditions: P. falciparum in erythrocytes, SYBR Green DNA, 72 h; series mostly up to 12.8 µM
How it was run: as §1

[18] = system: HB3; assay: as above; conditions: P. falciparum in erythrocytes, SYBR Green DNA, 72 h; series mostly up to 12.8 µM
How it was run: as §1

[19] = system: JCK; assay: as above; conditions: P. falciparum in erythrocytes, SYBR Green DNA, 72 h; series mostly up to 12.8 µM
How it was run: as §1

[20] = target: 3',5'-cyclic-AMP phosphodiesterase 4B (Homo sapiens) (UniProt Q07343); assay: qHTS Assay for Inhibitors of PDE-IV (AID 607; active = well fitted activation curve with a large enough effect in the main read-out, with a control signal flat, not every such curve was filed as active; also: % of control where 0% means no effect); conditions: HEK293 ACTOne CNG channel cells, membrane potential fluorescence; series mostly up to 22.9 µM
How it was run: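 HEK293 ACTOne cells with CNG channel (1000/well), endogenous PDE4; membrane potential dye, compounds up to 22.9 uM final. Fluorescence Ex 535/Em 590; RO 20-1724 (100 uM final) as reference.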

[21] = measured here: cell count channel max response
[22] = measured here: lipid channel max response
[23] = at 7.69 µM (top of the series) unless noted

Chain of Cytochrome P450 1A2 (Homo sapiens) (P05177 whole entry, looked up): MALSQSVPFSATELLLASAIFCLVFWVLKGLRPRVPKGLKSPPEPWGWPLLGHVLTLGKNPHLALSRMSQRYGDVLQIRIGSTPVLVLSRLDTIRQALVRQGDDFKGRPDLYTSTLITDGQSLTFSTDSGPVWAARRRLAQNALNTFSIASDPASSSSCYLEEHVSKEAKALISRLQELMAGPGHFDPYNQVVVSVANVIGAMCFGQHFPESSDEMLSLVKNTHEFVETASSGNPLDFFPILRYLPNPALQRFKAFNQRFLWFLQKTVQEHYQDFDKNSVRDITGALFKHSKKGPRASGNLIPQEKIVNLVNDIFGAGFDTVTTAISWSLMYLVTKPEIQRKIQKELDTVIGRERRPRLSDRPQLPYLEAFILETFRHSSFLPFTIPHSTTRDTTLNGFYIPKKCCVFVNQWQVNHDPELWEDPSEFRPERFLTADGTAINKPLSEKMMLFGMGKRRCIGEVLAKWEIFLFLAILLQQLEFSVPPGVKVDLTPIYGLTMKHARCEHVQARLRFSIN
Chain of Ubiquitin carboxyl-terminal hydrolase 1 (Homo sapiens) (O94782 whole entry, looked up): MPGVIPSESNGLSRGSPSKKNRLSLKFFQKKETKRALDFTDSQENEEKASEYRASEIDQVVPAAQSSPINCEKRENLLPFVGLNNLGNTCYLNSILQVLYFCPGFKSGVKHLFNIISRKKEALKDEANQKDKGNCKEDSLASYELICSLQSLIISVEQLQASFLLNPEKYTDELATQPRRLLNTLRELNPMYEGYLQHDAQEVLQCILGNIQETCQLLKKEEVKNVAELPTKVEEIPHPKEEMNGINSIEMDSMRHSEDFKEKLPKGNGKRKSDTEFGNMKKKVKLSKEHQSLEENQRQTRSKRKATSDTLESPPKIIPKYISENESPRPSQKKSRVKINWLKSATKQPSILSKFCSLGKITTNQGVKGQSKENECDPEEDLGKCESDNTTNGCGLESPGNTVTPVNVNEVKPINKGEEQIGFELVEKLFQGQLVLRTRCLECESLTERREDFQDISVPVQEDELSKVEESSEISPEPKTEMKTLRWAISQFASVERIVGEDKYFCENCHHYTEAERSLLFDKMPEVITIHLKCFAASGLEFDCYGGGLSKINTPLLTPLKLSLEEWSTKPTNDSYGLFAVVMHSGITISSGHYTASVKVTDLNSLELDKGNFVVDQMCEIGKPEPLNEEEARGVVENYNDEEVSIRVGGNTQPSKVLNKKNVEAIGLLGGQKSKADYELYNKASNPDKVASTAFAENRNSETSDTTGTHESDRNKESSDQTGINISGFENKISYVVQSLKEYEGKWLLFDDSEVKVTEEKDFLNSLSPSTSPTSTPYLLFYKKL
Chain of Glucocorticoid receptor (Homo sapiens) (P04150 whole entry, looked up, the tested form may be a part): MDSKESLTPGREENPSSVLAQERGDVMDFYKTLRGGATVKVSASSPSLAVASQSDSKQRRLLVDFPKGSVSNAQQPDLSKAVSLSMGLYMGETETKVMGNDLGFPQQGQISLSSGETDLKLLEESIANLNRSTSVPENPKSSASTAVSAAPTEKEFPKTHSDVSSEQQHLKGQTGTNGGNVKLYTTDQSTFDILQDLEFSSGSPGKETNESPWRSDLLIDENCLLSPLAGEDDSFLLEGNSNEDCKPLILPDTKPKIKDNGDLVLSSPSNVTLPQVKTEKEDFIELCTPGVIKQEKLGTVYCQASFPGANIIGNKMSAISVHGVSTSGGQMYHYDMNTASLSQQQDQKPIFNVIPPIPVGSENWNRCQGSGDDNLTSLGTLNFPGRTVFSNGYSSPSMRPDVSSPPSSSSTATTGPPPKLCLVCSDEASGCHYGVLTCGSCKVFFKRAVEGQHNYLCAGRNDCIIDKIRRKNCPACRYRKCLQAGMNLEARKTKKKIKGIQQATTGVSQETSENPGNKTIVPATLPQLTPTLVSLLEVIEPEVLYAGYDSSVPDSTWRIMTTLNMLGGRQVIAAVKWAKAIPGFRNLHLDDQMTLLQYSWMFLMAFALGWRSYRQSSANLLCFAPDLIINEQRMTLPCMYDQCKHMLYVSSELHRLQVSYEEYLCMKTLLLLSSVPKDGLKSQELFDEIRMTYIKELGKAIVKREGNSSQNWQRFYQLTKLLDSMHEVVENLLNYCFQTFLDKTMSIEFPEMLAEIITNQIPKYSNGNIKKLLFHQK
Chain of 3',5'-cyclic-AMP phosphodiesterase 4B (Homo sapiens) (Q07343 whole entry, looked up): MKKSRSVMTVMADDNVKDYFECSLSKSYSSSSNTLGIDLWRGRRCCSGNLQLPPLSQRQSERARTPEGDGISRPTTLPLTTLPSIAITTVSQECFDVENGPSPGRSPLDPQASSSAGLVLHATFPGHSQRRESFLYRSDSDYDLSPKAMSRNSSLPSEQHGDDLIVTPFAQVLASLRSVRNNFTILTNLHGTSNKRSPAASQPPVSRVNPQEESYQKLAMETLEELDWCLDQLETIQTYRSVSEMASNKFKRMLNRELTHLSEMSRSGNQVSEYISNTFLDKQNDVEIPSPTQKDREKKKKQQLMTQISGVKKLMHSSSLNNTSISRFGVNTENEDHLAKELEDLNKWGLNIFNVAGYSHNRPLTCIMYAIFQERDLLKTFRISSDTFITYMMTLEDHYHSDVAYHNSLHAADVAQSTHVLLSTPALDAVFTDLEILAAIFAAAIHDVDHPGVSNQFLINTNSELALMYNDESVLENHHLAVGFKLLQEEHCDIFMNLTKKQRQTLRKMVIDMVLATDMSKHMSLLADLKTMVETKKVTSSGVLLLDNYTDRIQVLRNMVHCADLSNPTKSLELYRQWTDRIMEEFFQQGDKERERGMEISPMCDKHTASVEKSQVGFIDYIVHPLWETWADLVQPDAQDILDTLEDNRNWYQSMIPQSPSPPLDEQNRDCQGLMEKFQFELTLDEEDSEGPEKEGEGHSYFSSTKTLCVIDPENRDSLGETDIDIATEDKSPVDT
Chain of Luciferin 4-monooxygenase (Photinus pyralis) (P08659 whole entry, looked up): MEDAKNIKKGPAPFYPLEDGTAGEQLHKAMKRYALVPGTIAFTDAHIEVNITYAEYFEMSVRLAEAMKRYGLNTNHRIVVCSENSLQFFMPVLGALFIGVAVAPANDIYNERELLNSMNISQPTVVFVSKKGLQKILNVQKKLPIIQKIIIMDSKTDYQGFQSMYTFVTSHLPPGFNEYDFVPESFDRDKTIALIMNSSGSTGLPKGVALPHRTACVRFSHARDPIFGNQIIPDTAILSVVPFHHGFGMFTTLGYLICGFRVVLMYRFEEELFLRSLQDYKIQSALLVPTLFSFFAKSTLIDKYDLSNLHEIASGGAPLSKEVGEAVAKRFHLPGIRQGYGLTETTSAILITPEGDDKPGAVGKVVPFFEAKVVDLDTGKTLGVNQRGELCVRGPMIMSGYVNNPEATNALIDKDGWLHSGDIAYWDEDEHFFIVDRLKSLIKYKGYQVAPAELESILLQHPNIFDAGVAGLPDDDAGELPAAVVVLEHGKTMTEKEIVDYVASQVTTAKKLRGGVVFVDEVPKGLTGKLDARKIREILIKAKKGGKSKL
Chain of ATP-dependent 6-phosphofructokinase (Trypanosoma brucei brucei) (O15648 whole entry, looked up): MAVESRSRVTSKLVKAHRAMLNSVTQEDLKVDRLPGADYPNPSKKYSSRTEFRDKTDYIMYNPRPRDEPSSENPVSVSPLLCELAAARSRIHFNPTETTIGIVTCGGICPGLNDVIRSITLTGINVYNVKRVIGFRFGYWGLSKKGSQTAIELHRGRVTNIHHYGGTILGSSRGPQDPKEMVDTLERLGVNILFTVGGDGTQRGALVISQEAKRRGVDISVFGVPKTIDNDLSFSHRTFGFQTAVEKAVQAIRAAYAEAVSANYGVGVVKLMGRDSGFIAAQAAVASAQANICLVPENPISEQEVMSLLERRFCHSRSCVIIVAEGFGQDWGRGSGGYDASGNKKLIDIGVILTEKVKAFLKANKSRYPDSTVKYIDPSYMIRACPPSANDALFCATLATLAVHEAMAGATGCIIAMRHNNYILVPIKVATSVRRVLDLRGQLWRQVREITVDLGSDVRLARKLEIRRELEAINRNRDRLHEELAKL

CC(=O)Oc1cc(OC(C)=O)c2c(c1)OC(c1ccc(OC(C)=O)c(OC(C)=O)c1)C(OC(C)=O)C2 (stereo not given)
inactive: activity change, negative = inhibition ([1]; at 57.5 µM (top of the series)) 6.42% and -10.2% | Potency [2]
6.69% and -15%: max response [1, 22]
0.329% and -6.77%: max response [1, 21]

O=c1[nH]c(=O)n([C@@H]2C[C@H](O)[C@H](CO)O2)cc1I
inactive: activity change, negative = inhibition [3] 9.17% [at 17.2 µM] | Potency [4] | activity change, negative = inhibition [5] 8.3% [at 17.2 µM] | activity, negative = inhibition [6, 23] 11.4% [at 17.2 µM] | Potency [7] > 20.6 µM | Potency [8] > 20.6 µM | Potency [9] | activity change, negative = inhibition ([1]; at 25.7 µM (top of the series)) -3.3% | outcome [10] | Potency [2] | outcome [11] | activity, negative = inhibition ([12]; parasite line A) -1.96% | activity, negative = inhibition ([12]; parasite line B) 14.3% | Potency [13] | Potency [14] | Potency [15] | Potency [16] | Potency [17] | Potency [18] | Potency [19]
2.86%: max response [1, 21]
1.83%: max response [1, 22]

CN(C)CC[C@H](c1ccc(Br)cc1)c1ccccn1
inactive: Potency [4] | activity, negative = inhibition ([6]; at 17.2 µM (top of the series)) -5.49% | activity, negative = inhibition ([6]; at 38 µM (top of the series)) -29.8% | Potency [9] | Potency [20] | activity change, negative = inhibition ([1]; at 25.7 µM (top of the series)) -2.32% | Potency [2]
-4.35%: max response [1, 21]
-5.95%: max response [1, 22]

C[C@@H](C(=O)O)c1ccc(C(=O)c2cccs2)cc1
-2.83%: max response [1, 21]
-2.07%: max response [1, 22]
inactive: activity change, negative = inhibition [3] 4.04% [at 17.2 µM] | Potency [4] | activity change, negative = inhibition [5] -1.88% [at 17.2 µM] | activity, negative = inhibition [6, 23] 1.29% [at 17.2 µM] | Potency [7] > 20.6 µM | Potency [8] > 20.6 µM | Potency [9] | Potency [20] | activity change, negative = inhibition ([1]; at 25.7 µM (top of the series)) 0.809% | outcome [10] | Potency [2] | outcome [11] | activity, negative = inhibition ([12]; parasite line A) 0.517% | activity, negative = inhibition ([12]; parasite line B) 11.1% | Potency [13] | Potency [14] | Potency [15] | Potency [16] | Potency [17] | Potency [18] | Potency [19]

C[C@H]1NC(=O)NC1=O
inactive: activity change, negative = inhibition [3] 18% [at 17.2 µM] and -9.42% [at 17.2 µM] | Potency [4] | activity change, negative = inhibition [5] -10.2% [at 17.2 µM] and -1.97% [at 17.2 µM] | activity, negative = inhibition [6, 23] -29.7% [at 17.2 µM] and -2.24% [at 17.2 µM] | Potency [7] > 20.6 µM | Potency [8] > 20.6 µM | Potency [9] | Potency [20] | activity change, negative = inhibition ([1]; at 25.7 µM (top of the series)) -0.728% | Potency [2]
-2.21%: max response [1, 21]
-1.48%: max response [1, 22]
